# Screening results deposited in PubChem BioAssay by National Center for Advancing Translational Sciences (NCATS).
# HepG2 tox: HepG2 cytotoxicity, counter-screen for TGF-b inhibitors | AID 588856 | HepG2 CAGA-GFP viability, ATP luminescence, 18 h | Potency, µM (top dose mostly 46.1 µM), most hits filed as cytotoxic | 410,000 tested, 0.76% active
#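 HepG2 CAGA-GFP cells (1000/well, DMEM with 1% FBS) received compound, then TGF-beta at 500 pg/mL final, and were incubated 18 hours at 37 degrees C. Viability was read by CellTiter-Glo luminescence. Media-only wells were set as complete cell-killing and DMSO as no toxicity.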
# IL-1B inflam inh: inhibitors of inflammasome signaling (IL-1 beta secretion). activity change, % at 57.5 µM. THP-1 LPS/ATP IL-1B secretion, AlphaLISA, 16 h; active compounds read low. AID 743279. 360,000 tested, 4.7% active; in the data active means activity change below about -50%; inconclusive means mostly about -30% to -49%
#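 THP-1 cells pretreated 1 hr with compounds (up to 57.5 uM final), then stimulated with LPS (250 ng/mL final) plus ATP (1.25 mM final); secreted IL-1B measured by AlphaLISA after 16 hr, decreased signal indicating inhibition.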
# ATXN viability: reduces viability in counter-screen for ATXN expression inhibitors; S2 cells (HEK-293 line with an ATXN2-luciferase reporter) viability, CellTiter-Fluor protease fluorescence, 24 h; Potency, µM (titrated, usually from 56.7 µM), most hits filed as cytotoxic; AID 651635; 400,000 tested, 0.49% active; further: nearly all actives have a fitted effect of over 40% in size
# TGFb inhibitor: blocks TGF-b signaling; Potency, µM (titrated, usually from 46.1 µM), most hits filed as inhibitors; 410,000 tested, 1.2% active; HepG2 CAGA-GFP TGF-b/SMAD3 reporter, GFP fluorescence, 18 h; TGF-beta stimulated, 500 pg/mL final; further: nearly all actives have a fitted effect of over 65% in size
#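 HEPG2 CAGA-GFP cells (1000/well, DMEM with 1% FBS) were pre-incubated 2 h at 37 degrees C, given compound by pin tool, then stimulated with TGF-beta at 500 pg/mL final for 18 h before per-cell GFP fluorescence imaging.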
# ATXN2 expr inh: ATXN2 expression inhibition; HEK-293 ATXN2-luciferase reporter, luminescence, 24 h; Potency, µM (titrated, usually from 57 µM), most hits filed as inhibitors; 360,000 tested, 0.72% active; further: nearly all actives have a fitted effect of over 55% in size
#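 ATXN2-luciferase reporter cells (luciferase flanked by upstream and downstream ATXN2 gene portions) were treated 24 h at 37 °C with compounds at up to 57 uM. SteadyGlo luminescence gave expression; GF-AFC fluorescence gave viability.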
# Numbers stand for hits; i = inactive; ? = inconclusive; nt = no result given. The list is not random: actives were taken first. Their share in the collection is about 5.7%. Unless noted, the call rests on the fitted dose curve; in most records, active means well fitted curve in the direction sought with a large enough effect; inconclusive means small, poorly fitted or top-dose-only effect, or another doubt; inactive means no such curve, though single readings can be large; an effect the other way counts as inactive or inconclusive.
SMILES,HepG2 tox,IL-1B inflam inh,ATXN viability,TGFb inhibitor,ATXN2 expr inh
O=C(C#Cc1ccccc1)c1ccco1,11.2µM,-100.6,?,3.16µM,?
OC(CN1CCOCC1)Cn1c2ccccc2c2ccccc21 (stereo unspecified),i,i,i,i,nt
Cc1cccc(CN2C(=O)c3ccccc3Sc3ccc(C(=O)NCCN4CCOCC4)cc32)c1,i,-67.8,i,i,i
CCc1ccc(-n2nc3ccc(NC(=O)c4ccc(C#N)cc4F)cc3n2)cc1,i,nt,i,i,i
COc1ccc(NC(=O)Cn2c(SCc3ccc(C)cc3)nc3cccnc32)c(OC)c1,i,nt,nt,?,nt
Cc1ccc(Nc2cc(-c3ccccc3)nc3ncnn23)cc1,i,-56,i,i,i
Cc1[nH]ccc2cc3nc4ccccc4c3cc12,i,-57.7,nt,?,nt
CCC(=O)Nc1nc2ccccc2n1Cc1ccccc1Cl,i,i,?,?,nt
COc1ccc(CCNC(=O)CCCn2c(=O)c3ccccc3n(Cc3ccccc3)c2=O)cc1OC,i,nt,i,i,?
COc1ccc(Nc2cc(C)nc(NCc3ccccc3)n2)cc1,i,-98.7,i,12.6µM,i
N#Cc1c(NC(=O)CSc2nc(N)cc(=O)[nH]2)sc2c1CCCCCC2,i,i,i,?,i
C=CCC[C@H](Cc1ccc(F)cc1)C(=O)OC[C@@H](NC(=O)[C@@H](CC=C)CC(=O)N[C@@H](CO)Cc1ccccc1)C(C)(C)C,i,-60,nt,?,?
Cc1cccc(-c2nc(CCNC(=O)c3ccccc3Br)cs2)c1,i,nt,nt,?,nt
CN(CCC#N)C(=O)COC(=O)c1c2c(nc3ccccc13)/C(=C/c1ccco1)CC2,i,-58,nt,i,i
Cc1cc(NC(=O)CCNS(=O)(=O)c2cc(Br)cnc2N)ccc1Br,i,i,i,11µM,i
O=P(c1ccccc1)(c1ccccc1)c1cc(Br)cc(Br)c1OCCO,i,-56,i,i,i
Cn1c2ccccc2c(=O)c2cc(C#CC3(O)CCCCC3)ccc21,i,-53,i,i,?
CC(=O)Nc1ccc(OCCCN2CCC(C(O)(c3ccccc3)c3ccccc3)CC2)cc1,nt,i,?,nt,i
Cc1ccccc1NC(=O)CN1CCC(C(=O)c2ccc3c(c2)OCCO3)CC1,i,i,i,i,i
CCOC(=O)c1sc2nc(CSc3ccccc3)nc(N3CCCN(C)CC3)c2c1C,i,?,35.5µM,i,nt
Cc1oc2c(c1C(=O)O)C(=O)c1ccccc1C2=O,7.1µM,i,i,5µM,i
Cc1sc2ccccc2[n+]1CCc1ccccc1,i,nt,nt,?,nt
COc1ccccc1NC(=O)C(=O)NCC(c1cccnc1)N1CCc2ccccc2C1 (stereo unspecified),i,nt,nt,?,nt
O=C(Oc1ccc(Br)cc1C(=O)/C=C/c1ccccc1F)c1ccco1,i,-98,?,16µM,?
CCOC(=O)c1c(C)n(-c2ccc(C)cc2)c2ccc(OCC(O)CNCCCO)cc12 (stereo unspecified),i,-126,?,?,?
SMILES,HepG2 tox,IL-1B inflam inh,ATXN viability,TGFb inhibitor,ATXN2 expr inh
CC(NC(=O)CCl)c1ccc(Cl)c(Cl)c1 (stereo unspecified),17.8µM,-102.9,?,?,?
Cc1c(C(=O)N(C)C2CCOC2)sc2ncnc(NCc3ccc4c(c3)OCO4)c12 (stereo unspecified),nt,nt,i,nt,nt
O=c1[nH]c(=S)[nH]c2nc[nH]c12,i,nt,nt,i,nt
CCOC(=O)c1c(N)sc(N)c1C(=O)OCC,i,-71,i,i,i
CCC(C)COC(=O)C(C#N)c1nc2ccccc2nc1N1CCCCC1 (stereo unspecified),i,i,i,i,i
COc1cc2c(cc1OC)C(COc1cc(C)cc(C)c1)N(C(=O)C(C)(C)C)CC2 (stereo unspecified),i,nt,i,?,i
CC(=O)Nc1ccc(N/C(N)=N/c2nc(C)cc(C)n2)cc1,i,-93,i,i,i
CN(C)Cc1c(C(=O)NCCOc2ccc(C(=O)NO)cc2)oc2ccccc12,nt,nt,nt,nt,i
